This passage reports binding signal results from publication PMC7862700, “An all-to-all approach to the identification of sequence-specific readers for epigenetic DNA modifications on cytosine”.

Holding throughout (assay): DAPPL (digital affinity profiling via proximity ligation, sequencing); 10 mM Tris-HCl pH 7.5, 50 mM NaCl, 1 mM DTT, 4% glycerol, room temperature, 30 min; GST-TFs on glutathione beads, 16-mer random dsDNA library, 0.1% formaldehyde crosslink after washing; high values mean tight binding
Common to all, as to details: protein: recombinant; tags: N-terminal GST; dsDNA, one strand shown

For one assay, the target named is T1, ELK4 (Homo sapiens, UniProt P28324-2 1-405).
T1 sequence: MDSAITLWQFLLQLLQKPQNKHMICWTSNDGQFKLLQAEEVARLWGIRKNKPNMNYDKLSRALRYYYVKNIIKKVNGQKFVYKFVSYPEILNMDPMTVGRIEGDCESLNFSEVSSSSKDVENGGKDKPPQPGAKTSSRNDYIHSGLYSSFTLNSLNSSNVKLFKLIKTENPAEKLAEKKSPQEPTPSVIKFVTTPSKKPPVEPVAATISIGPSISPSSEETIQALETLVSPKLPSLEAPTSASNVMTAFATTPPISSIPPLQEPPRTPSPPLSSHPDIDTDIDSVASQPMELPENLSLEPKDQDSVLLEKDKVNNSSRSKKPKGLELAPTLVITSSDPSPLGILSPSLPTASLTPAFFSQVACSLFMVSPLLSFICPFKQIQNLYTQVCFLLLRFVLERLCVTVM
In a few lines:
(§1)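 Human transcription factors were made in yeast as GST fusions, captured on glutathione beads and barcoded with DNA. With a tag-only sample included, the pool was incubated with 200 nmole of a random double-stranded 16-mer DNA library in Tris/NaCl/DTT/glycerol buffer at room temperature for 30 min, then crosslinked with 0.1% formaldehyde after washing, ligated by proximity, amplified and sequenced. For binding signal, each hexamer's read frequency for a factor is divided by its frequency for the tag-only sample.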

A further assay addresses T2, ETV2 (Homo sapiens, UniProt O00321 1-342).
T2 sequence: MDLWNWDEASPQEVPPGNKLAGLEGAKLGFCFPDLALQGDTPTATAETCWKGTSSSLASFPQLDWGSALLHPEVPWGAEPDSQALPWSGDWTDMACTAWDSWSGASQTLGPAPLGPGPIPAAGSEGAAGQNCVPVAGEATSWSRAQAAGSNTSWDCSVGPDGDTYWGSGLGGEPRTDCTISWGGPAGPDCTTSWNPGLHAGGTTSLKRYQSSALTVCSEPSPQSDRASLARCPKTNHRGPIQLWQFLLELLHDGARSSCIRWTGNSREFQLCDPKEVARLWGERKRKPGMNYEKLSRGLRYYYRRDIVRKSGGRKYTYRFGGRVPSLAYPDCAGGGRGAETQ
The method in brief:
as §1

The target of a further assay is T3, ELF3 (Homo sapiens, UniProt P78545 1-371).
T3 sequence: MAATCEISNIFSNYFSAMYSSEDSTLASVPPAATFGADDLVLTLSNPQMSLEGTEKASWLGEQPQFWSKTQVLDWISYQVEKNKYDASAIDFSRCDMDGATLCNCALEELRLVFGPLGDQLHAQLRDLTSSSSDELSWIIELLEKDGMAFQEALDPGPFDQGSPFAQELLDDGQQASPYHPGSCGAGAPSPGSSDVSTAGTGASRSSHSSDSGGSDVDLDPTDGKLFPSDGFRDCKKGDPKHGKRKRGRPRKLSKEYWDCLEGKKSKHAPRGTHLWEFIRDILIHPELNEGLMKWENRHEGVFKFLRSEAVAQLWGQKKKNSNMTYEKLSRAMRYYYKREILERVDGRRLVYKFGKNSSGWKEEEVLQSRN
The method in brief:
as §1

For another assay, the target named is T4, ERF (Homo sapiens, UniProt P50548 1-548).
T4 sequence: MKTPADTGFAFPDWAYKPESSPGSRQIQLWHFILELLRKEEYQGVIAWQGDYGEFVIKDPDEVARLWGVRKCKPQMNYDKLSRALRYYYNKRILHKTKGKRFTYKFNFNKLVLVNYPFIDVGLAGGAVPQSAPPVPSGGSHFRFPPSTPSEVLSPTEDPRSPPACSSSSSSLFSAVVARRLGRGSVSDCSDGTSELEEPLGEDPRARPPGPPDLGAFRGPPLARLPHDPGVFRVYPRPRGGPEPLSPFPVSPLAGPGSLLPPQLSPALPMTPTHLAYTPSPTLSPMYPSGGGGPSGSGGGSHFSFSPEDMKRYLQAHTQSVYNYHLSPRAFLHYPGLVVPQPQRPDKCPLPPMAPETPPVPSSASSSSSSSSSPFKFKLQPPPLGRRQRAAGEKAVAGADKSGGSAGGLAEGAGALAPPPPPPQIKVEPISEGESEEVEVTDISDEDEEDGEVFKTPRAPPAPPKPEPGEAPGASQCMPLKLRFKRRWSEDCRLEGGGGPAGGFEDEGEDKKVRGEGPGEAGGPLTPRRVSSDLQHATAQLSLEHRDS
The method in brief: as §1

Another assay has as its target T5, ETV3L (Homo sapiens, UniProt Q6ZN32 1-361).
T5 sequence: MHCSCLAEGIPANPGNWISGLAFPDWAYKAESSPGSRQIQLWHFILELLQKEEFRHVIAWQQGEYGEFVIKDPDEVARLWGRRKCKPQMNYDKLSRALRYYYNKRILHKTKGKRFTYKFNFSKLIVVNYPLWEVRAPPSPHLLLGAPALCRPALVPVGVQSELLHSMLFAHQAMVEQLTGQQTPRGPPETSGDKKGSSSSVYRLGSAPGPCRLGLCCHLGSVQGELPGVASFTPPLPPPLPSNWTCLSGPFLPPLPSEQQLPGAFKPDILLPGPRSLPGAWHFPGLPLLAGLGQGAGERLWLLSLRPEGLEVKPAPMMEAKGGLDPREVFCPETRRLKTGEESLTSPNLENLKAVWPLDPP
The method in brief: as §1

A further assay addresses T6, ETS2 (Homo sapiens, UniProt P15036 1-469).
T6 sequence: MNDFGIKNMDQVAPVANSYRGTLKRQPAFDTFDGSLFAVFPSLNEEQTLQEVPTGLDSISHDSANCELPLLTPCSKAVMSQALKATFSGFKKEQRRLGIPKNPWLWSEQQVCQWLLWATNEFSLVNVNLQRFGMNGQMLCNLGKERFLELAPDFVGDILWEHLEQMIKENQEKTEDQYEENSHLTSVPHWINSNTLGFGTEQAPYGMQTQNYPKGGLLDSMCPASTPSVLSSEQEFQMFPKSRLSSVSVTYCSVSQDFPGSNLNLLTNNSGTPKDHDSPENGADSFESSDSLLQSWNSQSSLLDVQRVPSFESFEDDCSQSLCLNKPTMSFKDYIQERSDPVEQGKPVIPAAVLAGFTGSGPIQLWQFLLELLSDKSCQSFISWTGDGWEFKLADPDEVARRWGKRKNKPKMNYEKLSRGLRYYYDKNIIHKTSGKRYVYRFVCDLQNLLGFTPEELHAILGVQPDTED
In a few lines:
as §1

A further assay concerns the target T7, ETV7 (Homo sapiens, UniProt Q9Y603 1-341).
T7 sequence: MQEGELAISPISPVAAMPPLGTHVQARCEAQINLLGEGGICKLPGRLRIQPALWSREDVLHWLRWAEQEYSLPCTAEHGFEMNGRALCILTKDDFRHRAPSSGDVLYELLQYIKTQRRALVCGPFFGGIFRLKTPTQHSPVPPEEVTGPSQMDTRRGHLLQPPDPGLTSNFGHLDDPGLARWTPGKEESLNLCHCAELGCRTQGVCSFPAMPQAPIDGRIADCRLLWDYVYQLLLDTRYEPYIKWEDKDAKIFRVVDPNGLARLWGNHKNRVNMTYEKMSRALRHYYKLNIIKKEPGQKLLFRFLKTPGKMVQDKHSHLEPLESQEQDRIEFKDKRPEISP
The method in brief:
as §1

In another assay the target is T8, ETV3 (Homo sapiens, UniProt P41162-2 1-143).
T8 sequence: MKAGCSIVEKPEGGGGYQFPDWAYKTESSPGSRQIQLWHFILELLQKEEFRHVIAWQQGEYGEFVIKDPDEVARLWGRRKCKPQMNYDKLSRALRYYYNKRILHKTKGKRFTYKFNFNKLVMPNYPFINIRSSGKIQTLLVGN
In a few lines:
as §1

The target in a further assay is ETV6 (Homo sapiens, UniProt P41212 1-452). In a few lines:
as §1

Sequence of ETV6 (P41212 whole entry): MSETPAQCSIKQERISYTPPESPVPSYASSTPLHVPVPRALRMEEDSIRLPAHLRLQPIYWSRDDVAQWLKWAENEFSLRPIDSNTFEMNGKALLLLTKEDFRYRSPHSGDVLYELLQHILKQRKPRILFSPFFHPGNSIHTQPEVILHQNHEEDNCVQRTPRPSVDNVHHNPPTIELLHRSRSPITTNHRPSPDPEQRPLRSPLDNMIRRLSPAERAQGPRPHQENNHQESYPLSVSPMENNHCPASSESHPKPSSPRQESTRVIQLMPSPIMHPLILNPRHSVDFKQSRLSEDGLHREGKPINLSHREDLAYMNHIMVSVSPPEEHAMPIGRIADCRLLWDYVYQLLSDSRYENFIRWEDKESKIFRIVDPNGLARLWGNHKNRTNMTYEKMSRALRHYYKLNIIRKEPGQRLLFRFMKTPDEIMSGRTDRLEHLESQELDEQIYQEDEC

Consider TGGCCA, for which the binding signal was 1.08 fold enrichment (6-mer frequency, TF over GST control) with ELK4; 1.02 fold enrichment (6-mer frequency, TF over GST control) with ETV2; 1.04 fold enrichment (6-mer frequency, TF over GST control) in the assay with ELF3; 1.06 fold enrichment (6-mer frequency, TF over GST control) with ERF; 1.04 fold enrichment (6-mer frequency, TF over GST control) with ETV3L; 1.07 fold enrichment (6-mer frequency, TF over GST control) with ETS2. In addition, the binding signal with ETV7 is 1.09 fold enrichment (6-mer frequency, TF over GST control); with ETV3, 1 fold enrichment (6-mer frequency, TF over GST control); with ETV6 it was 1.09 fold enrichment (6-mer frequency, TF over GST control).
